This is an account of results in the supplement of paper PMC7156485.

Each structure is given as a SMILES string. Several values for one entry are separate records, joined by “and”; a condition that tells them apart may be missing. Identical values can stand only once.
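Throughout, for H1.0 immunofluorescence intensity relative to DMSO: TDF is a line of transformed human dermal fibroblasts of mesenchymal origin.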
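Throughout, for cell number relative to DMSO: TDF denotes transformed human dermal fibroblasts of mesenchymal origin.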

The test system of one test is TDF. The test can be described thus: cell number relative to DMSO (% of DMSO); higher = more cells (less growth inhibition / toxicity). The note with it: concentration: 10 µM; 24 h. The method in brief: (§1)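 In 384-well plates holding 800 HCC1569 or TDF cells per well in RPMI with 10% FBS, compounds were tested at 10 µM for 24 h at 37 °C in triplicate. Fixation used 3.7% formaldehyde. Staining used a rabbit anti-H1.0 antibody with an AlexaFluor 647 secondary, plus DAPI. Each value, H1.0 nuclear intensity or cell number, is a median of replicates shown as percent of the plate control, and HCC1569 values were smoothed for positional effects.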
For `COc1ccc(-c2nn3c(-c4ccccn4)nnc3s2)cc1OC`, the cell number came to 103.
Consider `CN1CCN(CC(=O)N2c3ccccc3C(=O)Nc3cccnc32)CC1.Cl.Cl` [Pirenzepine.2HCl], for which the cell number came out at 106.
`Cc1c(C)c2c(c(C)c1O)CCC(C)(COc1ccc(CC3SC(=O)NC3=O)cc1)O2` (centres undefined) [Troglitazone] yielded a cell number of 93.8.
The same measure, in the same setting: then `Cc1ccc(S(=O)(=O)NC(=O)NN2CC3CCCC3C2)cc1` (centres undefined) [Gliclazide], with 106; and `O=C(O)c1ccccc1Nc1cccc(OCc2ccc3ccccc3n2)c1`, with 97.2.
For the compound `CCOP(=O)(OCC)C(=Cc1cc(C(C)(C)C)c(O)c(C(C)(C)C)c1)P(=O)(OCC)OCC`, the cell number stood at 101.
On the same count and under the same terms, then `Cn1c(=O)c2[nH]c(-c3ccc(S(=O)(=O)O)cc3)nc2n(C)c1=O` [8-(p-Sulfophenyl)theophylline], with 109; and `CCCCCC=CCC=CCCCCCCCCCCC(=O)O` [12(Z), 15(Z)-Heneicosadienoic acid], with 103.
The same measure, in the same setting: then `C=CC1CN2CCC1CC2C(O)c1ccnc2ccc(OC)cc12.C=CC1CN2CCC1CC2C(O)c1ccnc2ccc(OC)cc12.O=S(=O)(O)O` (centres undefined) [Quinine sulfate], with 97.8.
As to `CCCC1=C(c2ccc(O)cc2)N(c2ccc(O)cc2)NC1=C1C=CC(=O)C=C1` [1,3,5-tris(4-hydroxyphenyl)-4-propyl-1H-pyrazole], the cell number was found to be 107.
The same measure, in the same setting: then `COc1cc2nc(N3CCN(C(=O)C4COc5ccccc5O4)CC3)nc(N)c2cc1OC` (centres undefined) [Doxazosin], with 107; and `C=C1C(=O)C23C(O)C1CCC2C12COC3(O)C(O)C1C(C)(C)CCC2O` (centres undefined) [Rubescensin A], with 99.
On the same count and under the same terms, then `O=C(O)Cc1c[nH]c2ccc(O)cc12` [(5-hydroxy-3H-indol-3-yl)acetic acid], with 94.7; and `c1ccc(-c2[nH]ncc2-c2ccnc3ccccc23)nc1` [TGF-b RI Kinase Inhibitor], with 103.
Same read-out and setting: then `O=NN(CCCl)C(=O)NC1CCCCC1` [Lomustine], with 85.
The compound `CCCCCC(=O)c1c(O)c(Cl)c(OC)c(Cl)c1O` [1-(3,5-dichloro-2,6-dihydroxy-4-methoxyphenyl)-1-hexanone] displayed a cell number of 90.
On the same count and under the same terms, then `CSc1nc2ccc3nc(NC(=O)C(c4ccccc4)c4ccccc4)sc3c2s1`, with 121; and `CC(C)NCC(O)c1ccc2ccccc2c1.Cl` (centres undefined) [Pronethalol.HCl], with 107.
The same measure, in the same setting: the result for `CCCCCCCCCCOCCC(=O)O` [4-Oxatetradecanoic acid] reads 110; that for `CN1CCN(C2=Nc3cc(F)ccc3Cc3ccccc32)CC1` [Fluperlapine], 102.
For `CC(C)NCC(O)c1ccc(O)c(O)c1.Cl` (single isomer, unassigned; (-)) [(-)-Isoproterenol hydrochloride], the cell number was found to be 107.
The compound `N#Cc1c(NC(=O)c2cccc3ccccc23)sc2c1CCCC2` [JNK Inhibitor IX] registered a cell number of 9.56.
Still for that read-out and setting: then `COc1cc2c(Nc3ccc(NC(=O)c4ccccc4)cc3)ncnc2cc1OCCCN1CCOCC1`, with 44; and `C[C@H]1C[C@H]2[C@@H]3CCC4=CC(=O)C=C[C@]4(C)[C@@]3(F)[C@@H](O)C[C@]2(C)[C@@]1(O)C(=O)COP(=O)([O-])[O-].[Na+].[Na+]`, with 106.
Same read-out and setting: the result for `O=C(O)c1ccc(-c2c[nH]c3ncc(-c4ccccc4)cc23)cc1C1CCCC1` reads 69.4 and 71.3.

The test system of the next test is TDF. The test can be described thus: H1.0 immunofluorescence intensity relative to DMSO (% of DMSO); higher = stronger H1.0 induction, active = 120 or more. Particulars: concentration: 10 µM; 24 h. The method in brief: as §1
Consider `CCOC(=O)C(CCc1ccccc1)NC(C)C(=O)N1C(C(=O)O)CC2CCCC21` (centres undefined) [Ramipril], for which the H1.0 immunofluorescence intensity was 94.6 (inactive).
On to `C[N+](C)(C)CCOC(N)=O.[Cl-]` [Carbachol], for which the H1.0 immunofluorescence intensity is 100 (inactive).
The same measure, in the same setting: then `CCCCCC(CC(=O)NO)C(=O)NC(C(=O)N1CCCC1CO)C(C)C` (centres undefined) [Actinonin], with 108 (inactive); and `CS(=O)(=O)CCNCc1nc(-c2ccc3ncnc(Nc4ccc(OCc5cccc(F)c5)c(Cl)c4)c3c2)cs1.Cl.Cl`, with 99.4 (inactive); and `CCn1cc(C(=O)O)c(=O)c2ccc(Cc3ccccc3)nc21` [Amfonelic acid], with 92.2 (inactive).
On the same count and under the same terms, then `CC(O)(P(=O)([O-])O)P(=O)([O-])O` [Etidronate], with 102 (inactive).
Same read-out and setting: then `NC(=O)NO` [Hydroxyurea], with 93.9 (inactive).
As for `CNc1nccc(-c2cccnc2Oc2cc(C(=O)Nc3cccc(C(F)(F)F)c3)ccc2C)n1`, the H1.0 immunofluorescence intensity is 92.9 (inactive).
`COC(=O)Nc1nc2ccc(C(=O)c3ccccc3)cc2[nH]1` [Mebendazol]: the H1.0 immunofluorescence intensity is 188 (active).
`CCOC(=O)c1cnc2c(cnn2CC)c1NN=C(C)C.Cl` [Etazolate hydrochloride]: the H1.0 immunofluorescence intensity was 86.8 (inactive).
Turning to `Cc1ccc(S(=O)(=O)NC(Cc2ccccc2)C(=O)CCl)cc1` [N-p-Tosyl-L-phenylalanine chloromethyl ketone], the H1.0 immunofluorescence intensity is 102 (inactive).
With `Cl.NO` [Hydroxylamine hydrochloride], the H1.0 immunofluorescence intensity is 97.8 (inactive).
Same read-out and setting: the result for `CC(=O)NC(CS)C(=O)O` (centres undefined) [N-Acetyl-Cysteine] reads 96.3 (inactive); that for `COc1cc(-c2oc3cc(O)ccc3c(=O)c2O)ccc1O` [Geraldol], 95.2 (inactive); that for `COc1ccc(-c2nn3c(-c4ccccn4)nnc3s2)cc1OC`, 97.3 (inactive).
With `CN1CCN(CC(=O)N2c3ccccc3C(=O)Nc3cccnc32)CC1.Cl.Cl` [Pirenzepine.2HCl], the H1.0 immunofluorescence intensity was 90.5 (inactive).
The same measure, in the same setting: the result for `Cc1c(C)c2c(c(C)c1O)CCC(C)(COc1ccc(CC3SC(=O)NC3=O)cc1)O2` (centres undefined) [Troglitazone] reads 101 (inactive); that for `Cc1ccc(S(=O)(=O)NC(=O)NN2CC3CCCC3C2)cc1` (centres undefined) [Gliclazide], 89 (inactive); that for `O=C(O)c1ccccc1Nc1cccc(OCc2ccc3ccccc3n2)c1`, 91.5 (inactive).
Turning to `CCOP(=O)(OCC)C(=Cc1cc(C(C)(C)C)c(O)c(C(C)(C)C)c1)P(=O)(OCC)OCC`, the H1.0 immunofluorescence intensity is 93.9 (inactive).
On the same count and under the same terms, the result for `Cn1c(=O)c2[nH]c(-c3ccc(S(=O)(=O)O)cc3)nc2n(C)c1=O` [8-(p-Sulfophenyl)theophylline] reads 93.8 (inactive); that for `CCCCCC=CCC=CCCCCCCCCCCC(=O)O` [12(Z), 15(Z)-Heneicosadienoic acid], 94.4 (inactive); that for `C=CC1CN2CCC1CC2C(O)c1ccnc2ccc(OC)cc12.C=CC1CN2CCC1CC2C(O)c1ccnc2ccc(OC)cc12.O=S(=O)(O)O` (centres undefined) [Quinine sulfate], 92.8 (inactive).
Same read-out and setting: then `CCCC1=C(c2ccc(O)cc2)N(c2ccc(O)cc2)NC1=C1C=CC(=O)C=C1` [1,3,5-tris(4-hydroxyphenyl)-4-propyl-1H-pyrazole], with 92.5 (inactive).
Still for that read-out and setting: then `COc1cc2nc(N3CCN(C(=O)C4COc5ccccc5O4)CC3)nc(N)c2cc1OC` (centres undefined) [Doxazosin], with 100 (inactive); and `C=C1C(=O)C23C(O)C1CCC2C12COC3(O)C(O)C1C(C)(C)CCC2O` (centres undefined) [Rubescensin A], with 96.2 (inactive); and `O=C(O)Cc1c[nH]c2ccc(O)cc12` [(5-hydroxy-3H-indol-3-yl)acetic acid], with 94.7 (inactive).
On to `c1ccc(-c2[nH]ncc2-c2ccnc3ccccc23)nc1` [TGF-b RI Kinase Inhibitor], for which the H1.0 immunofluorescence intensity was 91 (inactive).
Still for that read-out and setting: then `O=NN(CCCl)C(=O)NC1CCCCC1` [Lomustine], with 102 (inactive); and `CCCCCC(=O)c1c(O)c(Cl)c(OC)c(Cl)c1O` [1-(3,5-dichloro-2,6-dihydroxy-4-methoxyphenyl)-1-hexanone], with 101 (inactive); and `CSc1nc2ccc3nc(NC(=O)C(c4ccccc4)c4ccccc4)sc3c2s1`, with 99.4 (inactive).
The same measure, in the same setting: the result for `CC(C)NCC(O)c1ccc2ccccc2c1.Cl` (centres undefined) [Pronethalol.HCl] reads 86.6 (inactive); that for `CCCCCCCCCCOCCC(=O)O` [4-Oxatetradecanoic acid], 95.6 (inactive); that for `CN1CCN(C2=Nc3cc(F)ccc3Cc3ccccc32)CC1` [Fluperlapine], 100 (inactive).
Turning to `CC(C)NCC(O)c1ccc(O)c(O)c1.Cl` (single isomer, unassigned; (-)) [(-)-Isoproterenol hydrochloride], the H1.0 immunofluorescence intensity is 89.5 (inactive).
On the same count and under the same terms, then `N#Cc1c(NC(=O)c2cccc3ccccc23)sc2c1CCCC2` [JNK Inhibitor IX], with 163 (active); and `COc1cc2c(Nc3ccc(NC(=O)c4ccccc4)cc3)ncnc2cc1OCCCN1CCOCC1`, with 126 (active).
Same read-out and setting: then `C[C@H]1C[C@H]2[C@@H]3CCC4=CC(=O)C=C[C@]4(C)[C@@]3(F)[C@@H](O)C[C@]2(C)[C@@]1(O)C(=O)COP(=O)([O-])[O-].[Na+].[Na+]`, with 83.8 (inactive); and `O=C(O)c1ccc(-c2c[nH]c3ncc(-c4ccccc4)cc23)cc1C1CCCC1`, with 95.6 (inactive) and 106 (inactive).
